Several values for one entry are separate records, joined by “and”; a condition that tells them apart may be missing. Equal values may be shown once. Compounds without any hit were thinned out: in the full panel of roughly 83,000, 20% have a hit.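 Percent growth is the endpoint: 0 to 100 indicates growth inhibition (40 means 60% inhibition), 0 means no net growth, and negative values indicate cell death.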 Activity calls are given as the source filed them. Rule for the calls: active = growth percent below 10; inactive = the rest.
How the values were obtained:
Assay in all cases: NCI-60 one-dose screen, 48 h (100 = growth as untreated, 0 = no growth, -100 = all killed)
Settings in all cases: 10 µM unless noted
HCT-15 colon = test system: HCT-15 colon
HT29 colon = test system: HT29 colon
SNB-75 CNS = test system: SNB-75 CNS
SNB-19 CNS = test system: SNB-19 CNS
U251 CNS = test system: U251 CNS
PC-3 prostate = test system: PC-3 prostate
SK-MEL-5 melanoma = test system: SK-MEL-5 melanoma
UACC-62 melanoma = test system: UACC-62 melanoma
LOX IMVI melanoma = test system: LOX IMVI melanoma
SK-MEL-28 melanoma = test system: SK-MEL-28 melanoma

Measured: growth

CCCSc1nnc(-c2sc3nc4ccccc4n3c2C)o1
inactive: HCT-15 colon 99.2% | HT29 colon 110% | SNB-75 CNS 95.6% | SNB-19 CNS 99.8% | U251 CNS 113% | PC-3 prostate 105% | SK-MEL-5 melanoma 98.5% | UACC-62 melanoma 94.5% | LOX IMVI melanoma 113% | SK-MEL-28 melanoma 110%

COc1ccc2[nH]c(O)c(N=NC(=O)c3ccc4nc(-c5ccc(Cl)cc5)[nH]c4c3)c2c1
inactive: HCT-15 colon 105% | HT29 colon 86.1% | SNB-75 CNS 93.8% | SNB-19 CNS 29.6% | PC-3 prostate 58.9% | SK-MEL-5 melanoma 96.2% | UACC-62 melanoma 69.8% | LOX IMVI melanoma 24.6% | SK-MEL-28 melanoma 37.2%
active: U251 CNS -30.5%

CN1CCN(C(=O)CCN(C(=O)Oc2cc3c(c4ccccc24)[C@H](CCl)CN3C(=O)c2cc3cc(OCCCN4CCC4)ccc3[nH]2)[C@H]2CCSSC2)CC1
active: HCT-15 colon -37% | HT29 colon -69.8% | SNB-75 CNS -58.5% | SNB-19 CNS -50.7% | U251 CNS -65.9% | PC-3 prostate -65% | SK-MEL-5 melanoma -93.7% | UACC-62 melanoma -81.9% | LOX IMVI melanoma -71.8% | SK-MEL-28 melanoma -89.2%

Cc1cc(C2(c3cc(C)c(OCC(O)CNc4c(C)n(C)n(-c5ccccc5)c4=O)cc3C(C)C)OC(=O)c3ccccc32)c(C(C)C)cc1OCC(O)CNc1c(C)n(C)n(-c2ccccc2)c1=O (stereo not given)
inactive: HCT-15 colon 19.7% | HT29 colon 13.4% | SNB-75 CNS 46.6% | SNB-19 CNS 48.9% | U251 CNS 22.5% | PC-3 prostate 12.9% | UACC-62 melanoma 24.4% | LOX IMVI melanoma 18.3% | SK-MEL-28 melanoma 33.8%
active: SK-MEL-5 melanoma -25.3%

O=C(CSc1nnc(-c2ccc(-c3nc4ccc(Cl)cc4[nH]3)cc2)o1)Nc1ccc(Cl)cc1
active: HCT-15 colon 8.62% | SNB-75 CNS 2.16% | SNB-19 CNS -8.15% | U251 CNS -74.1% | PC-3 prostate -24.1% | SK-MEL-5 melanoma 8.87% | UACC-62 melanoma -44.8% | LOX IMVI melanoma -92.5% | SK-MEL-28 melanoma -73.6%
inactive: HT29 colon 23.1%

OCCn1cc(-c2nc3ccc4[nH]ncc4c3c3c2CCCC3)cn1
inactive: HCT-15 colon 26.4% | HT29 colon 19.7% | SNB-75 CNS 20% | SNB-19 CNS 59.3% | U251 CNS 51.2% | PC-3 prostate 67.4% | SK-MEL-5 melanoma 22.3% | UACC-62 melanoma 27.9% | LOX IMVI melanoma 25.4% | SK-MEL-28 melanoma 59.3%

FC(F)(F)c1cc2c(Cl)ncnc2n1CCC1CCOCC1
inactive: HT29 colon 48.5%
active: HCT-15 colon -37.7% | SNB-75 CNS -91.1% | SNB-19 CNS -99% | U251 CNS -14.4% | PC-3 prostate 2.75% | SK-MEL-5 melanoma -83.7% | UACC-62 melanoma -34.5% | LOX IMVI melanoma -97% | SK-MEL-28 melanoma -0.403%

O=C(OCCOCCO)N(c1cccc(Br)c1)c1nc(SCCN2CCOCC2)nc2c1cnn2CC(Cl)c1ccc(Br)cc1 (stereo not given)
active: HCT-15 colon -38.8% | HT29 colon 0.205% | SNB-19 CNS -69% | UACC-62 melanoma -58.9% | LOX IMVI melanoma -92.8% | SK-MEL-28 melanoma -43.5%
inactive: SNB-75 CNS 47.7% | U251 CNS 14.9% | PC-3 prostate 12.1% | SK-MEL-5 melanoma 34.2%

Clc1ccccc1Nc1nnc(-c2c[nH]c3ccccc23)o1
active: HT29 colon 2.07% | U251 CNS 7.39% | SK-MEL-5 melanoma 9.29%
inactive: HCT-15 colon 26.1% | SNB-75 CNS 42% | SNB-19 CNS 41% | PC-3 prostate 32.7% | UACC-62 melanoma 15.2% | LOX IMVI melanoma 15.5% | SK-MEL-28 melanoma 59.4%

COC(=O)c1c(C(=O)OC)c2c3ccccc3c3ccccc3n2c1C(=O)C(F)(F)F
inactive: HCT-15 colon 101% | HT29 colon 103% | SNB-75 CNS 87.9% | SNB-19 CNS 102% | U251 CNS 105% | PC-3 prostate 72.4% | SK-MEL-5 melanoma 93.7% | UACC-62 melanoma 63% | LOX IMVI melanoma 87.7% | SK-MEL-28 melanoma 103%

Cc1ccc2c(c1)nc(-c1ccccc1)n2CC(=O)N=Nc1c(O)[nH]c2ccc(Cl)cc12
active: HCT-15 colon -45.7% | HT29 colon -62.7% | SNB-75 CNS -83% | SNB-19 CNS -62.3% | U251 CNS -77.7% | PC-3 prostate -51.2% | SK-MEL-5 melanoma -62.6% | UACC-62 melanoma -63.5% | LOX IMVI melanoma -70.1% | SK-MEL-28 melanoma -71.7%

O=C(NN1C(=O)/C(=C/C=C/c2ccc([N+](=O)[O-])o2)SC1=S)c1ccncc1
active: HCT-15 colon -78.9% | HT29 colon -67.2% | SNB-75 CNS -38.6% | SNB-19 CNS -96.8% | U251 CNS -91.2% | PC-3 prostate -63% | SK-MEL-5 melanoma -99.5% | UACC-62 melanoma -100% | LOX IMVI melanoma -94% | SK-MEL-28 melanoma -88.9%

Cn1cc(-c2cc(N)n3nc(-c4c[nH]c5ccccc45)cc3n2)c2cc(F)ccc21
active: HCT-15 colon -77.5% | HT29 colon -35.4% | U251 CNS -39.4% | LOX IMVI melanoma -80.7%
inactive: SNB-75 CNS 71.5% | SNB-19 CNS 15% | PC-3 prostate 17.4% | SK-MEL-5 melanoma 67.4% | UACC-62 melanoma 66.3% | SK-MEL-28 melanoma 77.5%

O=C1CCC(N2C(=O)c3cccc(NCCOCCOCCOCCC(=O)NCCCC(=O)NC(c4ccc5c(c4)OCO5)c4cc(Cl)c5cccnc5c4O)c3C2=O)C(=O)C1 (stereo not given)
active: UACC-62 melanoma 0.155% | LOX IMVI melanoma -37.6%
inactive: HCT-15 colon 88.8% | HT29 colon 28.5% | SNB-75 CNS 62.7% | SNB-19 CNS 28.5% | U251 CNS 27.2% | PC-3 prostate 32.5% | SK-MEL-5 melanoma 43.6% | SK-MEL-28 melanoma 20.4%

O=C(Nc1ccc(-c2ccc3c(c2)NC(=O)/C3=C\c2ccc[nH]2)cc1)Nc1cccc(Cl)c1
inactive: SNB-75 CNS 16.6% | SNB-19 CNS 19.8% | PC-3 prostate 13.5%
active: HCT-15 colon -32.5% | HT29 colon -61.5% | U251 CNS -52.4% | SK-MEL-5 melanoma -45.7% | UACC-62 melanoma -36.3% | LOX IMVI melanoma -88.4% | SK-MEL-28 melanoma -4.21%

CC(=O)Nc1cccc(-n2c(COc3ccc(Br)cc3)nc3ccccc32)c1
inactive: HCT-15 colon 88.7% and 107% | HT29 colon 123% and 115% | SNB-75 CNS 89% and 94.7% | SNB-19 CNS 96.9% and 98.7% | U251 CNS 94.9% and 113% | PC-3 prostate 72.8% and 103% | SK-MEL-5 melanoma 90.3% and 103% | UACC-62 melanoma 71.9% and 91.9% | LOX IMVI melanoma 91.8% and 104% | SK-MEL-28 melanoma 101% and 106%

COc1cc(C2CC(c3ccc(C(F)(F)F)cc3)=Nc3c(N)nc(N)nc3N2)ccc1Oc1nc(Nc2ccc(F)cc2)nc(N(C)C)n1 (stereo not given)
inactive: HCT-15 colon 18.5% | SNB-75 CNS 46.6% | SNB-19 CNS 49.3% | U251 CNS 41.4% | PC-3 prostate 30.7% | SK-MEL-5 melanoma 23.9% | UACC-62 melanoma 86.3% | SK-MEL-28 melanoma 71.5%
active: HT29 colon 3.28% | LOX IMVI melanoma -17.6%

c1n[nH]cc1-c1nc2ccc3cn[nH]c3c2c2c1CCCC2
inactive: HCT-15 colon 96.2% | HT29 colon 95.5% | SNB-75 CNS 108% | SNB-19 CNS 82.2% | U251 CNS 88% | PC-3 prostate 73.4% | SK-MEL-5 melanoma 81.7% | UACC-62 melanoma 81.4% | LOX IMVI melanoma 69.9% | SK-MEL-28 melanoma 98.2%

CC(C)(C)c1ccc(OCc2nc3ccccc3n2-c2cccc(N)c2)cc1
inactive: HCT-15 colon 39.3% and 103% | HT29 colon 30.8% and 110% | SNB-75 CNS 56.9% and 120% | SNB-19 CNS 75.3% and 100% | U251 CNS 59.3% and 105% | PC-3 prostate 35.2% and 99.9% | UACC-62 melanoma 55.3% and 98.3% | LOX IMVI melanoma 54.7% and 97.9% | SK-MEL-28 melanoma 79.4% and 121%
5.56% (active) and 98.9% (inactive): SK-MEL-5 melanoma

Cc1ccc(C(=O)Nc2cc(-c3ccccc3)cc(C(F)(F)F)c2)cc1C#Cc1cnc2cccnn12
inactive: HCT-15 colon 57.7% | HT29 colon 34.8% | SNB-75 CNS 112% | SNB-19 CNS 92.3% | U251 CNS 74.9% | PC-3 prostate 65.8% | SK-MEL-5 melanoma 26% | UACC-62 melanoma 46.1% | LOX IMVI melanoma 39.4% | SK-MEL-28 melanoma 52.9%

Cn1cc(-c2cc(N)n3nc(-c4c[nH]c5ccc(Cl)cc45)cc3n2)c2cccnc21
active: HCT-15 colon -56.7% | HT29 colon -44.7% | SNB-75 CNS -57.5% | SNB-19 CNS -78.3% | U251 CNS -82% | PC-3 prostate -51.6% | SK-MEL-5 melanoma -97.4% | UACC-62 melanoma -86.4% | LOX IMVI melanoma -93.6% | SK-MEL-28 melanoma -93.7%

CN(C)c1ccc(/C=C/c2n(Cc3ccc4ccccc4c3)c3ccccc3[n+]2Cc2ccc3ccccc3c2)cc1
active: HCT-15 colon -84.4% | HT29 colon -31.6% | SNB-75 CNS -84.3% | SNB-19 CNS -92.5% | U251 CNS -67.5% | PC-3 prostate -50.9% | SK-MEL-5 melanoma -92.2% | UACC-62 melanoma -93.3% | LOX IMVI melanoma -95.7% | SK-MEL-28 melanoma -76%

Cc1cn(-c2cc(NC(=O)c3ccc(C)c(-n4cc(-c5cnc6cccnn56)nn4)c3)cc(C(F)(F)F)c2)cn1
active: HT29 colon 7.41%
inactive: HCT-15 colon 84.8% | SNB-75 CNS 122% | SNB-19 CNS 109% | U251 CNS 44.3% | PC-3 prostate 102% | SK-MEL-5 melanoma 53.9% | UACC-62 melanoma 11.3% | LOX IMVI melanoma 26.8% | SK-MEL-28 melanoma 23.5%

O=C(CSc1nc2c(c(=O)[nH]1)CCCC2)Nc1ccccc1C(=O)O
inactive: HCT-15 colon 98.3% | HT29 colon 105% | SNB-75 CNS 125% | SNB-19 CNS 99.7% | U251 CNS 103% | PC-3 prostate 106% | SK-MEL-5 melanoma 99.3% | UACC-62 melanoma 96.1% | LOX IMVI melanoma 101% | SK-MEL-28 melanoma 112%

Cn1cc(-c2cc(N)n3nc(-c4c[nH]c5ccc(F)cc45)cc3n2)c2cccnc21
active: HCT-15 colon -52.3% | HT29 colon -70.1% | SNB-75 CNS -48.5% | SNB-19 CNS -24.8% | U251 CNS -84.7% | PC-3 prostate -45.3% | SK-MEL-5 melanoma -98.4% | UACC-62 melanoma -93.6% | LOX IMVI melanoma -97.9% | SK-MEL-28 melanoma -92.6%

Reference: PubChem BioAssay (NCI)
